Compound activity (PubChem)
FGF22 binding: binders of human FGF22 protein, primary screen, FGF22 synaptogenesis inhibitor project, biophysical, thermal shift, single point; Fibroblast growth factor 22 (Homo sapiens), Q9HCT0; recombinant FGF22 thermal shift, SYPRO orange fluorescence; percent of sucrose octasulfate shift, DMSO zero; activity (Tm shift, normalised), % at 9.99 µM; actives 1.5% (n = 340,000); AID 651658, 2012;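 active means mean Tm shift, scaled 0 neutral to 100 positive control, at about 1.3% or above, every replicate too, limit read from the data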
Target sequence (Q9HCT0 whole entry, looked up): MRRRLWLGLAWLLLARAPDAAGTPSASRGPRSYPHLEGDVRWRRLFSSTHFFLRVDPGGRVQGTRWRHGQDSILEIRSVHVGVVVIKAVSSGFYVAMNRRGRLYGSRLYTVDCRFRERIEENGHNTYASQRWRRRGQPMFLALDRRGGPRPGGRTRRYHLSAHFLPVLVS
KLK7 zymogen act: proKLK7 zymogen activators, primary screen, biochemical, fluorescence intensity | Kallikrein-7 (Homo sapiens), P49862 | purified proKLK7, EDANS-DABCYL substrate fluorescence; 100% is mature enzyme control, 0% vehicle | activation, % at 7 µM | actives 0.9% (n = 370,000) | AID 652039, 2013;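 active means activation above the mean of all tested compounds plus 3 SD, computed per campaign excluding outliers beyond control limits, cut at about 13% in these data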
Target sequence (P49862 whole entry, looked up): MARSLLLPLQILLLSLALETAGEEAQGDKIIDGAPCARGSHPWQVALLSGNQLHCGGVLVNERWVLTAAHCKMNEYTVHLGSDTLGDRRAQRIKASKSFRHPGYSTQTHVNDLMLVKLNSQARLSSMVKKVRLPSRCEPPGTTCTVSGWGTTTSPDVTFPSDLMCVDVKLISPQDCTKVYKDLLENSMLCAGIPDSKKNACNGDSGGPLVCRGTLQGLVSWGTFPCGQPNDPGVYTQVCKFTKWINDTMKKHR
rRNA inh HTS: reduced GFP signal of wild-type E. coli, primary screen, bacterial rRNA inhibitor project, GFP/RFP fluorescence, OD600, single point; GFP signal change (wild-type ribosome), % (concentration not given with the values); AID 720706, 2013; E. coli WT GFP vs humanized-ribosome RFP mutants, 24 h; hits give low values; DMSO median 0, no signal -100; actives 1.6% (n = 350,000);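 active means significant combined selectivity score with lowered wild-type GFP, culture density cut under 30%, mutant RFP and density less affected; inactive means any of these conditions unmet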
ADAM10 inh: human ADAM10 inhibitors, primary screen, biochemical, QFRET, HTS; inhibition, % at 7 µM; AID 720582, 2013; recombinant ADAM10, EDANS/DABCYL FRET peptide cleavage, 3 h; actives 0.62% (n = 370,000);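 active means inhibition above a per-campaign cutoff equal to the mean of compounds falling between control-based bounds plus 3 SD, cut at about 20% in these data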;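 further: 0% = DMSO wells while the 100% control is not disclosed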
ADAM17 inh: ADAM17 inhibitors, primary screen, biochemical, QFRET; Disintegrin and metalloproteinase domain-containing protein 17 (Homo sapiens), P78536; recombinant ADAM17, EDANS/DABCYL FRET peptide cleavage; inhibition, % at 6.95 µM; actives 0.83% (n = 370,000); AID 720648, 2013;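 active means inhibition above the mean of compounds lying between control limits plus 3 SD, set per campaign, cut at about 8.5% in these data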;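 further: 0% = DMSO-only wells as the low control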
KLK7 act conf: proKLK7 zymogen activators, confirmation, biochemical, fluorescence intensity, triplicate; shares compounds with KLK7 zymogen act; activation, % at 7 µM; purified proKLK7, EDANS-DABCYL substrate fluorescence; scaled: vehicle 0, mature enzyme 100; actives 68% (n = 3,200); AID 686949, 2013;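 active means activation, as change over the incubation, above the mean of all tested compounds plus 3 SD, cut at about 13% in these data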
EDANS interfere: EDANS-DABCYL substrate optical interference, artefact control for kallikrein-7 zymogen activator project, biochemical, fluorescence intensity, high throughput. activation, % at 7 µM. AID 686952, 2013. no enzyme, 4 h; solvent 0%, active enzyme control 100%. shares compounds with KLK7 zymogen act. actives 80% (n = 3,200);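 active means activation above the all-compound mean plus 3 SD, ignoring values outside control-based bounds, cut at about 4.8% in these data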;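 further: value is the 4 h activation minus the activation read at time zero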
K7 EDANS ctr: counter-screen for kallikrein-7 activators: EDANS-DABCYL interference, dose response. actives 20% (n = 250). AID 720493. EC50, µM. EDANS-DABCYL peptide fluorescence interference, no enzyme. shares compounds with KLK7 zymogen act;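 active means compounds that raise the fluorescence signal in this interference counterscreen, with EC50 at or below 10 µM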;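 further: intact quenched peptide substrate alone read at 355 nm excitation and 520 nm emission; signal is fluorescence gain from T0 to T4 after four hours at room temperature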
Starred values were filed as active, the others as inactive; i = inactive; x = not tested or not shown. Rows were chosen to be rich in hits. Some 3.8% of all compounds tested hit in one or more screens of this group.

SMILES	FGF22 binding	KLK7 zymogen act	rRNA inh HTS	ADAM10 inh	ADAM17 inh	KLK7 act conf	EDANS interfere	others
CCCC(=O)N1CCC2(CC1)CN(C(=O)C1CC1)[C@H](CO)c1[nH]c3cc(OC)ccc3c12	x	x	-0.8	x	x	x	x
CCCCCC(=O)Nc1c(-c2ccc(OC)cc2)c(=O)c2ccccc2n1C	-0.1	16.9*	5.3	-436.5	-141.0	2.6	0.7
O=C(Nc1ncc2c(n1)-c1ccccc1OC2)c1ccccc1Cl	x	15.7*	x	i	i	-0.4	-2.2
O=C(Nc1ccc(F)cc1)Nc1sccc1-c1nc2ccccc2s1	-0.1	31.9*	-32.9	-63.3	-25.3	-184.1	-286.9
Cc1coc2c1c(C)cc1oc(=O)c(CC(=O)N[C@H](C(=O)O)C(C)C)c(C)c12	-0.4	22.6*	-14.6	i	-263.9	29.1*	37.2*
Cc1[nH]nc2c1C(c1ccc(OC(=O)c3ccco3)cc1)C(C#N)=C(N)O2 (stereo unspecified)	x	310.2*	x	8.2	4.1	1.2	-2.0
COCC(=O)Nc1ccc2c(c1)[C@H]1C[C@@H](CC(=O)NCCN3CCCCC3)O[C@@H](CO)[C@H]1O2	0.8	x	0.8	x	x	x	x
COc1ccc(-c2c(C)c3ccc(O)cc3oc2=O)cc1OC	-0.1	35.8*	-6.6	i	i	68.7*	73.7*
Nc1[nH]c(C(=O)c2ccccc2)c(-c2ccc(F)cc2)c1C(=O)NCCc1c[nH]c2ccccc12	-0.5	0.1	-28.7	-10.1	-1.7	x	x
CC(NC(=O)OC(C)(C)C)C(=O)Oc1ccc2ccc(=O)oc2c1 (stereo unspecified)	x	89.4*	x	i	i	466.5*	445.2*
Cn1c(-c2ccc(C=O)s2)nc2ccccc21	x	47.7*	x	i	-465.8	52.3*	55.6*
Cc1ccc(C)c(N(CC(=O)Nc2ccc(-c3nc4ccc(C)cc4s3)cc2)S(C)(=O)=O)c1	-0.4	19.5*	x	-65.5	-16.4	-8.4	-19.5
C[C@@H]1CN([C@H](C)CO)C(=O)c2cc(N(C)C)ccc2O[C@@H](C)CCCCO[C@H]1CN(C)C(=O)Nc1ccc2c(c1)OCO2	x	x	-3.7	x	x	x	x
C[C@H]1CN([C@@H](C)CO)C(=O)c2cc(NS(=O)(=O)c3cccs3)ccc2O[C@H]1CN(C)C(=O)Nc1cccc2ccccc12	0.4	x	-0.9	x	x	x	x
Cc1ccc(CNC(=O)CSc2nc3n[nH]c(C)c3c(=N)n2-c2cccc(C)c2)cc1	x	13.4*	x	-29.4	-7.2	27.6*	27.3*
C#Cc1ccc([C@@H]2C=C(C(=O)N3CCCCCCC3)O[C@H](OCC)[C@H]2CCCO)cc1	0.2	x	x	x	x	x	x
CN(C)c1ccc2c(c1)[C@H]1C[C@@H](CC(=O)N3CCCCC3)O[C@@H](CO)[C@H]1O2	x	x	3.6	x	x	x	x
Cc1cc(C)n2cc(CSCc3ccccc3)nc2n1	0.0	13.8*	8.7	i	-357.4	25.3*	20.6*	K7 EDANS ctr=>69.5
CNC[C@@H]1Oc2ccc(NC(=O)NC(C)C)cc2CC(=O)N(C)C[C@H]1C	x	x	-0.4	x	x	x	x
O=C(c1ccco1)N1CCN(C(=O)c2cnn3c(C(F)(F)F)cc(-c4cccs4)nc23)CC1	x	25.0*	x	-348.9	-117.5	-3.6	0.9
O=C(C[C@H]1CC[C@H]2[C@@H](COC[C@@H](O)CN2C(=O)c2cnccn2)O1)NCc1ccc(F)cc1	-0.1	x	6.6	x	x	x	x
COc1ccccc1CC(=O)Nc1ccc(NC(=O)c2cccs2)cc1	-0.1	52.0*	1.4	0.8	0.3	72.5*	59.5*	K7 EDANS ctr=8.18*
